PubChem BioAssay AID2796 (The Scripps Research Institute Molecular Screening Center, 2010)
The whole screen tested about 320,000 compounds, of which about 8,000 (2.5%) were called active. The full list was thinned out, with actives kept by preference. A number with no mark means an inactive call. Cut-off read from the data, not from the text of the source: active = activation above about 47%; inactive = the rest.

Biological target: Aryl hydrocarbon receptor (Homo sapiens) (UniProt P35869)
Assay: AHR activators, primary screen, cell-based, luminescence, luciferase reporter, human (AID 2796);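 note: 0% = vehicle wells and 100% = reference agonist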
Conditions: AHR-responsive luciferase reporter cells, at 5 µM, stronger effect = higher value

Chain of Aryl hydrocarbon receptor (Homo sapiens) (P35869 whole entry, looked up): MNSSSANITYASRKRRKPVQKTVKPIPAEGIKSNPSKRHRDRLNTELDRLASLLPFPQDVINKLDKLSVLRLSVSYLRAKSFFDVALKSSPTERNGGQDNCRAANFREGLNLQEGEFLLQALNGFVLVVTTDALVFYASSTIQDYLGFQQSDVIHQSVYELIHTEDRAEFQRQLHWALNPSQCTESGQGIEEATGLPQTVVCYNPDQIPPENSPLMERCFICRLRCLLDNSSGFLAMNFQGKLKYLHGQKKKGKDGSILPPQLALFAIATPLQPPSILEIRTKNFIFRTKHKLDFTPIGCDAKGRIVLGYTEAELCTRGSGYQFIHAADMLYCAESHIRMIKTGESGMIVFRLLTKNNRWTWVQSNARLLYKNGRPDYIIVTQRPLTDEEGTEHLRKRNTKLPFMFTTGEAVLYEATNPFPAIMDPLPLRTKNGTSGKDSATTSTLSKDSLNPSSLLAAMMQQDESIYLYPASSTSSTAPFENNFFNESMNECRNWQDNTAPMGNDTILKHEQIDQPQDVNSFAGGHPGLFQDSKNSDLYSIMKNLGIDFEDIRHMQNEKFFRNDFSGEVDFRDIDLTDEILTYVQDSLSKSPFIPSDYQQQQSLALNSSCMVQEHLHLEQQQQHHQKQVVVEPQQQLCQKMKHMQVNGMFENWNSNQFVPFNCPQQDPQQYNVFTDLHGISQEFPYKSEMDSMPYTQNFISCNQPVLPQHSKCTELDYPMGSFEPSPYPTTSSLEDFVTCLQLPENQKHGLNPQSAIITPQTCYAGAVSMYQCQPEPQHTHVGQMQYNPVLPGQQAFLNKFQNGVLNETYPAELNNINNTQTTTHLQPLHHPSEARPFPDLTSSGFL

SMILES | activation
Cn1c(=NC(=O)c2cnccn2)sc2ccccc21 | 13.9%
C[C@]12CC[C@H](O)CC1=CCC1C2CC[C@@]2(C)C1CC[C@@H]2NC(=O)CCC(=O)O (stereo partly drawn) | -0.38%
O=C(NC1CCCC1)C(=O)c1c[nH]c2ccccc12 | -1.15%
Cc1ccc(-c2nc(C#N)c(NCCCn3ccnc3)o2)cc1 | 124% (active)
CC(C)(C)C(=O)Cn1c(NCCO)nc2ccccc21 | -1.23%
Cc1cc(NC(=O)COC(=O)COc2ccc(Cl)cc2C)c([N+](=O)[O-])cc1C | 4.86%
Cc1ccc(NC(=O)NNC(=O)c2sccc2-n2cccc2)cc1 | 85.8% (active)
COc1cccc2sc(NNC(=O)c3nc4ccccc4s3)nc12 | 86.3% (active)
O=C(NCCCn1ccnc1)c1cc(-c2ccccc2)on1 | 168% (active)
CSCCC(NC(=O)COc1ccccc1)C(=O)N(C)CC(=O)Nc1ccc(C)cc1 (stereo not drawn) | 1.75%
COc1ccc(N(CC(=O)N2CCOCC2)S(=O)(=O)c2ccccc2)cc1Cl | 0.59%
Cc1cccc(NS(=O)(=O)c2ccc([N+](=O)[O-])cc2)n1 | 1.34%
O=C(CCNC(=O)c1ccccc1)Nc1nc2ccccc2s1 | 24.7%
COc1ccccc1NC(=O)C1=C(C)NC2=C(C(=O)CCC2)C1c1ccc(C)o1 (stereo not drawn) | 102% (active)
CCc1nn(-c2cc(Oc3cccc4ccccc34)nc(-c3ccccc3)n2)c(N)c1C#N | 10.9%
COC(=O)c1c(NC(=O)CN2C(=O)NC(CCc3ccccc3)C2=O)sc2c1CCCCC2 (stereo not drawn) | 6.43%
CCOC(=O)/C=C/CN(C(=O)OC(C)(C)C)S(=O)(=O)N1CC=CC1 | -1.1%
COc1ccccc1CCNS(=O)(=O)c1cc2c3c(c1)C(C)C(=O)N3CCC2 (stereo not drawn) | 4.39%
CN(c1ccccc1)c1ccc(/C=c2\s/c(=C(/C#N)C(=O)C(C)(C)C)n(Cc3ccco3)c2=O)cc1 | 0.79%
CC1CN(CC(=O)NC(C)c2ccccc2)CC(C)O1 (stereo not drawn) | -1.1%
COc1cc(NC(=O)c2ccc3c(c2)OCO3)ccc1NC(=O)c1cccs1 | 12.8%
C/C(CC1CC(C)(C)OC1=O)=N/Nc1nc(-c2ccccc2)cs1 (stereo not drawn) | 124% (active)
COc1cccc(-c2cc(C(=O)N/N=C/c3ccc(OC)c(COC(C)=O)c3)c3ccccc3n2)c1 | 54.1% (active)
Cc1ccc(SCC2=NNC(=O)C2)cc1 | -1.28%

SMILES | activation
Nc1ccc2nn(-c3ccc(Cl)cc3)nc2c1 | 109% (active)
O=C(Nc1ncc2c(n1)-c1ccccc1OC2)c1ccc(Cl)cc1 | 37%
Cc1ccc(-c2nnc(-n3nnc4ccccc43)c3ccccc23)cc1 | 1.43%
CCN(c1ccccc1)S(=O)(=O)c1ccc(C(=O)Nc2nccs2)cc1 | 3.71%
O=C(Nc1cccc([N+](=O)[O-])c1)c1ccc2c(c1)OCO2 | 14.3%
Cc1ccc(C)c(NC(=O)C(OC(=O)c2ccc(C)s2)c2ccccc2)c1 (stereo not drawn) | 29.4%
COCCN1C2=C(COC(C)(C)C2)C(=S)NC1c1ccccc1 (stereo not drawn) | 0.78%
O=C(Nc1ccncc1)c1cc2ccccc2o1 | 0.11%
Cn1nnnc1SCC(=O)Nc1sccc1C(N)=O | -1.01%
Cc1cccc(C(=O)OCC(=O)NC(C)C2CC3CCC2C3)c1O (stereo not drawn) | -0.37%
CCCCCCSc1ccc(-c2nc3ccc(Cl)cn3c2NCc2ccccc2)cc1 | 1.54%
Cc1ccccc1Nc1nc(-c2cccnc2)cs1 | 2.23%
CC(C)(C)Oc1ccccc1Nc1nc(NCCO)nc(N2CCCC2)n1 | 53.9% (active)
CCOc1ccc(N(CC(=O)NCCc2ccc(F)cc2)S(=O)(=O)c2ccccc2)cc1 | 0.85%
O=C(Nc1cccnc1Cl)c1cc(-c2ccccc2O)on1 | 5.22%
C=CCn1c(SCC(=O)Nc2ccc(NC(C)=O)cc2)nc2sc(C)c(C)c2c1=O | 0.33%
Cc1ccc(-c2noc(CNC(=O)c3ccoc3C)n2)cc1 | 6.22%
CCc1nn(CC(=O)N2CCN(c3cc(C)ccc3C)CC2)c(=O)c2cc3occc3n12 | 4.48%
CN(c1ccc(OCC(=O)OCC(=O)Nc2cccc([N+](=O)[O-])c2)cc1)S(=O)(=O)c1ccc(F)cc1 | 2%
Brc1c(CSc2nncc3ccccc23)nc2ccccn12 | 48.9% (active)
C=CCNC(=O)CSc1nc2sc(C)c(C)c2c(=O)[nH]1 | 107% (active)
Cc1ccc(NC(=O)c2cc([N+](=O)[O-])ccc2Cl)c(O)c1 | 49% (active)
Cc1ccc(-c2noc(CSc3nnnn3-c3ccccc3)n2)cc1 | 8.65%
CSC1=N/C(=C\C=C\c2cccs2)C(=O)S1 | 8.97%

SMILES | activation
O=C(CSc1cccc2cccnc12)N/N=C/c1cccnc1 | 150% (active)
Nc1nnn(CC(=O)N/N=C/c2ccccc2)n1 | 0.68%
Cc1cc(C(=O)Nc2nnc(C3CC3)s2)c(C)s1 | 23.6%
COc1ccc2c(c1)CC[C@@H]1[C@@H]2CC[C@]2(C)C(=O)CC[C@@H]12 | -1.47%
CCn1ccnc1CN(C)Cc1nc(-c2ccc3c(c2)OCO3)no1 | 86.7% (active)
CCOC(=O)N1CCN(C(=O)COCc2cc(-c3ccc4c(c3)OCO4)on2)CC1 | 0.94%
C=CCn1c(C)cc(C2=NNC(=NCC)SC2)c1C | -11%
O=C1Nc2ccc(Br)cc2/C1=N/N=C/C1=C(N2CCOCC2)C(=C\c2ccccc2)/CC1 | 22.3%
CCOc1ccccc1C1NC(=O)NC(C)=C1C(=O)OCc1ccco1 (stereo not drawn) | -1.31%
COc1cccc(NC(=O)Cn2cnc3sc(C)c(S(=O)(=O)N4CCN(C)CC4)c3c2=O)c1 | 3.14%
CC(C)c1ccc(NC(=S)NC2CC3C=CC2C3)cc1 (stereo not drawn) | 7.48%
CCOC(=O)CSc1ccccn1 | -0.06%
COc1ccc([N+](=O)[O-])cc1NC(=O)CC1SC(=Nc2cccc(C)c2C)N(/N=C(\C)c2ccc(C)cc2)C1=O (stereo not drawn) | 2.69%
CC(=O)Nc1cccc(-c2nc3ccccc3s2)c1C | -9.79%
COc1cccc(CNC(=O)CCN2C(=S)NC(C)(C)CC2C)c1 (stereo not drawn) | 3.02%
O=C(C[n+]1cc(Br)cc2ccccc21)c1ccc(F)cc1 | 58.6% (active)
COc1ccc(CCNC(=O)c2nnc(CS(=O)(=O)c3ccccc3)o2)cc1OC | -2.96%
Cn1c(N)c(C(=O)COC(=O)c2ccc3ccccc3c2)c(=O)n(C)c1=O | -1.74%
O=C(OCC(=O)N1CCCC1)c1ccc(Cl)nc1 | -1.12%
Brc1ccc(C2CC(c3ccccc3)=Nc3ccccc3N2)cc1 (stereo not drawn) | 104% (active)
Cc1ccc(C(=O)Nc2ccc3c(c2)OCO3)cc1S(=O)(=O)N1CCCCC1 | 38.4%
OCc1n[nH]c(CO)n1 | -0.81%
Clc1ccc(Cl)c(Oc2ccc(Oc3nc(Cl)ccc3Cl)cc2)n1 | -1.7%
Cc1nc(NC(=O)c2cccc(Cl)c2)sc1-c1csc(Nc2cccc(Cl)c2)n1 | 85.8% (active)

SMILES | activation
O=C1C2C3C=CC(C4CC34)C2C(=O)N1c1nccs1 (stereo not drawn) | 0.87%
CCCOc1ccc(Cn2ccnc2)cc1[N+](=O)[O-] | 59.2% (active)
COc1ccc(NS(=O)(=O)c2cc(NC(=O)c3ccc(S(=O)(=O)N(C)C)cc3)ccc2N2CCOCC2)cc1 | 0.52%
COC(=O)c1ccc([C@@H](O)[C@H](C)C(=O)CC(=O)OC(C)(C)C)cc1 | 1.52%
COc1ccc(S(=O)(=O)N2CCC(C(=O)N3CCCC3)CC2)cc1C | -0.5%
C/C=C(\C)C(=O)N1CC2(CC(c3cccc(NC(=O)CCCCC)c3)=NO2)C[C@@H]1C(N)=O (stereo partly drawn) | 2.15%
CC1CCN(c2ccc([N+](=O)[O-])c(SCCO)c2)CC1 | 13.1%
Brc1ccc(C2=CC(c3ccco3)n3ncnc3N2)cc1 (stereo not drawn) | 95.6% (active)
COCCN(Cc1ccccc1)C(=O)Cc1ccc(S(=O)(=O)N2CCOCC2)s1 | 0.03%
COc1cccc(N(Cc2nnc3n2CCCCC3)C(=O)Nc2ccccc2F)c1 | 8.31%
CCOC(=O)N1CCC(NC(=O)CCc2cn(C)c3ccccc23)CC1 | -3.32%
CCC(CC)COC(=O)C1=C(C)NC(=O)NC1c1ccc([N+](=O)[O-])cc1 (stereo not drawn) | -3.02%
O=C(Cn1ncc(N2CCCC2)c(Br)c1=O)c1ccc(Cl)cc1 | 3.04%
CCN(CC)P(=O)(C(NC(=O)OC)C(F)(F)C(F)(F)C(F)(F)C(F)F)N(CC)CC (stereo not drawn) | -0.37%
COc1ccc(-c2cc(C(=O)NCCCN3CCCC3=O)c3ccccc3n2)cc1OC | 11.6%
Cc1cc(/C=C(/C#N)C(=O)Nc2ccc(Cl)cc2)c(C)n1-c1cccnc1 | 76% (active)
CC(=O)Nc1ccc(C(=O)Nc2nc(-c3cc(C)n(Cc4ccccc4)c3C)cs2)cc1 | 2.48%
O=C(/C=C/c1ccc(Cl)cc1)NCCCn1ccnc1 | 7.43%
COc1cc(CNCc2ccc3c(c2)OCO3)c([N+](=O)[O-])cc1OC | 111% (active)
COc1ccc(Cc2nnc(SCC(=O)Nc3ccc(C)c(Cl)c3)[nH]c2=O)cc1 | -0.12%
Cc1c(-c2ccccc2)n[nH]c1C(=O)N=Nc1c(O)[nH]c2ccccc12 | -6.16%
